# PfM18AAP inh-1: PfM18AAP enzyme inhibition; recombinant PfM18AAP, H-Glu-NHMec fluorogenic cleavage; inhibition, % at 7.35 µM; 290,000 compounds, 1.2% hits;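 active means inhibition above the campaign mean inhibition over all tested compounds plus 3 SD, cut at about 28% in these data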;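 further: 0% = plate median of test compound wells and 100% = 2 mM ZnCl2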
# Exocytosis inh: lytic granule exocytosis inhibition; TALL-104 LAMP-1 surface exposure, flow cytometry; cells stimulated with thapsigargin and PMA; inhibition, % at 10 µM; 360,000 compounds, 0.66% hits; AID 651702;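 active means inhibition above about 55%, limit read from the data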
# ABHD5 PLIN5 PPI: inhibitors of human ABHD5-perilipin-5 interaction; Q00G26+Q8WTS1; Split G. princeps luciferase complementation, luminescence, 4 h; inhibition, % at 4 µM; 360,000 compounds, 0.78% hits;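 active means inhibition above the mean inhibition across every tested compound plus 3 SD, cut at about 22% in these data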;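 further: 0% = DMSO only wells and the 100% control is not disclosed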
# Platelet DG rel: platelet dense granule release activity. human platelet-rich plasma, SFLLRN dense granule ATP release, luminescence. inhibition, %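 (compounds screened at 7.5 µM in platelet-rich plasma)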. 300,000 compounds, 0.22% hits;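 active means mean replicate score, as percent of positive control, at or above 50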
# Rce1 inh: blocks yeast Ras-converting enzyme | Q03530 | yeast membranes, quenched prenylated peptide cleavage fluorescence | calls only | 290,000 compounds, 0.27% hits | AID 2563;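 active means fall in fluorescence gain of 50% or more versus controls, with final raw signal at or below 3038400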;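 further: plate controls were neutral control wells for no effect and wells lacking membranes for full effect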
# PfM18AAP inh-2: PfM18AAP inhibition, confirmation. AID 2170. recombinant PfM18AAP, H-Glu-NHMec fluorogenic cleavage. inhibition, % at 7.35 µM. shares compounds with PfM18AAP inh-1. 2,400 compounds, 28% hits;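 active means mean inhibition over replicate wells above the hit cutoff set for the earlier primary screen, cut at about 29% in these data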;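 further: 0% = median of test compound wells and 100% = 2 mM ZnCl2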
# CTSL1 counter: Cathepsin L (human) inhibition, confirmation; purified cathepsin L1, Z-Leu-Arg-MCA fluorescence; shares compounds with PfM18AAP inh-1; 2,400 tested, under 10 active; inhibition, % at 5.96 µM; AID 2178;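 active means average inhibition across replicates above the hit cutoff set in the earlier primary screen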;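 further: 0% = median of test compound wells and 100% = Z-Phe-Ala-diazomethylketone 1 µM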
# Target sequence (P07711 whole entry, looked up): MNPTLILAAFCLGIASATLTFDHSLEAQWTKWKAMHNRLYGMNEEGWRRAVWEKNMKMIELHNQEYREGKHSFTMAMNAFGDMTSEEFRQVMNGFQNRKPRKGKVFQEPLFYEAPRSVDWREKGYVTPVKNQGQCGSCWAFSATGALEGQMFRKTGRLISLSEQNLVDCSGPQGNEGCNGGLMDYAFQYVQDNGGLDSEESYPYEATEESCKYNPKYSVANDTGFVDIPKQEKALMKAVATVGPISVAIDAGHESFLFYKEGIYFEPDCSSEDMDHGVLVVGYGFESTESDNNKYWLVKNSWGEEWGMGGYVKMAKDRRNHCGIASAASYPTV
# Numbers without * were called inactive; i = inactive; · = not tested or not shown. A selection: hits, their analogues and other compounds. The true share with any hit is near 2.6%.
SMILES,PfM18AAP inh-1,Exocytosis inh,ABHD5 PLIN5 PPI,Platelet DG rel,Rce1 inh,PfM18AAP inh-2,CTSL1 counter
c1ccc(-c2nc3ccccc3[nH]2)nc1,-9,17,-9,14,i,·,·
O=C1NC(=O)/C(=C\c2ccc(O)cc2O)S1,90*,1,0,0,i,86*,2
Cc1cccc(C(=O)NC(=S)NNC(=O)Cc2ccccc2)c1,38*,-5,-3,-7,i,-40,3
COC/C=C/C1=CC2=CC(=O)C(C)(OC(=O)c3cnc4ccccc4n3)C(=O)C2=CN1CCN1CCOCC1 (stereo not given),·,3,8,10,i,·,·
COc1ccc(C(=O)C2CCCN(Cc3cn[nH]c3-c3ccccc3)C2)cc1OC (stereo not given),-9,0,-7,-1,·,·,·
CCN1C/C(=C/c2sccc2C)c2nc3ccccc3c(C(=O)O)c2C1,9,0,1,0,i,·,·
O=C(COc1cccc2ccccc12)NNC(=O)Nc1ccccc1,1,1,-4,-3,i,·,·
O=C(O)c1nc(Cl)c(Cl)c(N/N=C/c2ccccc2C(F)(F)F)c1Cl,3,12,-6,-10,i,·,·
Cc1nc2c(C)cccn2c(=O)c1NC(=O)c1ccc(Br)o1,·,-16,-7,1,i,·,·
COC(=O)c1ccc2nc(-c3ccco3)c(Cc3cccc(Cl)c3)n2c1,·,16,22,·,·,·,·
CNC(=S)NNC(=O)c1ccc2c(c1)OCO2,35*,-4,0,-3,i,22,-1
c1ccc(C[n+]2csc3ccccc32)cc1,30*,11,14,-6,i,·,·
CN(C)CCCNc1ncnc2sc(-c3ccccc3)cc12,3,8,6,2,i,·,·
C=CCN(Cc1ccc(Cl)s1)C(=O)CNC(=O)CNC(=O)c1ccc(Cl)cc1Cl,·,8,8,·,·,·,·
CCn1nc(NC(=O)c2cccnc2)c2cc3cccc(C)c3nc21,-16,2,1,-8,i,·,·
CCN(CCCNC(=O)CCNC(=O)Cn1cnc2ccccc2c1=O)c1cccc(C)c1,53*,4,-2,-1,i,-25,-2
Oc1ccc(-c2csc(Nc3ccccn3)n2)c(O)c1,34*,16,-21,-8,·,13,-1
Nc1nc(Sc2ccc(C(F)(F)F)cc2[N+](=O)[O-])n[nH]1,63*,0,2,0,i,56*,-6
Oc1ccc(N2CCN(Cc3nc4ccccc4[nH]3)CC2)cc1,42*,-6,1,3,·,-25,-5
Cc1ccc(Nc2nc(-c3ccc(O)c(O)c3)cs2)nc1,63*,·,·,1,i,43*,2
C(=C\c1ccccc1)/C=N/Nc1nc2ccccc2s1,5,-3,-2,10,i,·,·
Cc1c[nH]c2ccccc12,·,-2,3,·,·,·,·
O=C(NCc1ccco1)c1cc2cc(Br)ccc2o1,33*,-6,1,-4,i,-13,-3
CCCOc1ccc(/C=C2/C(=O)ON=C2C)cc1OCC,40*,-11,3,-2,i,42*,2
O=C(NNc1nc2ccccc2s1)Nc1ccc(F)cc1,60*,-2,-1,11,i,34*,-4
SMILES,PfM18AAP inh-1,Exocytosis inh,ABHD5 PLIN5 PPI,Platelet DG rel,Rce1 inh,PfM18AAP inh-2,CTSL1 counter
O=C(NCc1ccc2c(c1)OCO2)c1cccnc1,1,-1,2,-2,i,·,·
CCCC(=O)NC(c1ccc(Cl)cc1)c1ccc2cccnc2c1O (stereo not given),1,7,12,9,i,·,·
CCCCCC(=O)NNC(=S)NC(=O)c1ccccc1[N+](=O)[O-],12,-1,7,12,i,·,·
CN(C)c1ccc(N=Cc2cccn2C)cc1,58*,8,2,6,i,-24,-4
Cc1ccc(NC(=O)c2cc(-n3cnnc3)ccc2Cl)c(C)c1,0,0,-1,-11,i,·,·
Clc1cnc(N/N=C/c2ccco2)c(Cl)c1,47*,-8,-3,-1,i,-29,-5
COc1ccc(/C=N/Nc2nnc(C)n2N)cc1OC(C)=O,34*,-3,-25,0,i,-39,1
CCOC(=O)c1sc(N(Cc2ccccc2)C(=O)CCl)nc1C,22,-10,5,-12,i,·,·
Cc1ccc(S(=O)(=O)N2CCC(C(=O)NNC(=O)c3ccccc3O)CC2)cc1C,·,12,-2,-2,i,·,·
N#CCC(=O)N/N=C/c1ccc(OCC(=O)Nc2ccc(F)cc2)cc1,42*,0,-4,-3,i,-45,4
NS(=O)(=O)c1ccc(Nc2nc(-c3ccc(O)cc3O)cs2)cc1,41*,4,-22,11,·,39*,3
CCOC(=O)c1c(SC)n(-c2ccccc2)c(=S)n(-c2ccccc2)c1=O,-4,2,-4,-5,i,·,·
O=C(O)c1ccc(-n2c(O)c(C=C3N=c4ccccc4=N3)sc2=S)cc1,51*,23,1,6,i,-46,1
CCc1ccccc1NC(=O)NNC(=O)c1ccc2ccccc2c1O,39*,4,1,-15,i,3,-1
Cc1cc(N2CCCC2)ccc1/C=N/n1cnnc1,32*,-1,2,15,i,3,2
O=C(CC1CCCCC1)NC1CCCC1,-5,2,7,3,i,·,·
O=C(O)c1ccc(Cn2cc(/C=C\[N+](=O)[O-])c3ccccc32)o1,39*,-3,19,-4,i,-29,-4
COc1cccc(-c2nc(CS(=O)(=O)CC(=O)Nc3c(C)cccc3C)c(C)o2)c1,0,-4,-4,3,i,·,·
CN1CCN(C(=S)NC(=O)c2ccc(S(=O)(=O)N3CCOCC3)cc2)CC1,45*,2,-10,14,i,15,2
N#Cc1ccccc1Cn1c(=O)n(Cc2ccc(C(=O)NCc3ccco3)cc2)c(=O)c2sccc21,2,-4,4,3,i,·,·
Cc1ccccc1NC(=O)c1cccc(C(=O)Nc2ccccc2C)n1,-1,-12,1,2,i,·,·
COc1ccc(/C(C)=N/NC(=O)c2nc(C)cc(C)n2)cc1,5,0,4,4,i,·,·
Cc1ccc(S(=O)(=O)Cc2cc(F)c([N+](=O)[O-])cc2[N+](=O)[O-])cc1,20,72*,12,-6,i,·,·
O=C(NNC(=S)NC(=O)c1cccnc1)c1ccc(Cl)cc1,39*,-6,-6,-2,i,-17,3
O=C(O)CCCCCN1C(=O)C(O)=C(C(=O)/C=C/c2ccccc2)C1c1ccc2c(c1)OCO2 (stereo not given),55*,1,-1,9,i,-1,2
Cn1c(=O)c2[nH]c(=S)n(Cc3ccccc3)c2n(C)c1=O,·,-1,-3,·,·,·,·

# Compound activity: PubChem, several laboratories
